Assay [1] is described as follows: P-glycoprotein substrates identified in KB-8-5-11 adenocarcinoma cell line, qHTS therapeutic library screen (AID 1346987). Further: nearly all actives have a fitted effect of over 65% in size. In short, it runs like this: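 Luminescence from CellTiter-Glo, read 5 min after addition, quantified survival of KB-8-5-11 (P-gp-overexpressing) cells exposed to compounds for 72 h. AC50 was derived from concentration-response curves.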
For orientation: Quantitative high-throughput screening tests each substance at several concentrations.

Assay [2] is described as follows: NS1 protein of Zika virus - qHTS assay to identify small molecule inhibitors in human HEK 293 cells (AID 1347053). Further: nearly all actives have a fitted effect of over 55% in size. In short, it runs like this:
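Compound-treated (1 h pre-infection) HEK 293 cells infected with ZIKV MR766, MOI = 0.5; after 24 h at 37 C, NS1 read by TR-FRET; data normalized to uninfected and infected controls.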

Assay [3] is described as follows: qHTS of pediatric cancer cell lines to identify multiple opportunities for drug repurposing: Primary screen for TC32 cells (AID 1347089). Further: nearly all actives have a fitted effect of over 60% in size. The essentials: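 qHTS, TC32, 48 h drug treatment, CellTiter-Glo luminescence as a proxy for metabolically active cells; primary top concentration 46 µM (MIPE 11-pt, NPC 8-pt); confirmatory 11-pt.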
Assay [4] is described as follows: qHTS of pediatric cancer cell lines to identify multiple opportunities for drug repurposing: Primary screen for DAOY cells (AID 1347090). Further: nearly all actives have a fitted effect of over 55% in size. The essentials: (§1)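 Viability measured as metabolically active cells via CellTiter-Glo luminescence following 48 hours of compound exposure, 11-point dilutions in confirmatory testing. 500-1,000 cells/well plated 5 hours before dosing; controls were DMSO and 2.3 µM bortezomib.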

A short description of assay [5]: qHTS of pediatric cancer cell lines to identify multiple opportunities for drug repurposing: Primary screen for SJ-GBM2 cells (AID 1347091). In short, it runs like this: as §1

Records with an inconclusive call do not appear. Calls of active or inactive are those of the source. The call rests on the fitted dose curve; in most records, active means well fitted curve in the direction sought with a large enough effect; inconclusive means small, poorly fitted or top-dose-only effect, or another doubt; inactive means no such curve, though single readings can be large; an effect the other way counts as inactive or inconclusive.

The text below walks through data of PubChem BioAssay (NCATS).
Potency means the concentration at half of the fitted maximal effect.

On to `CN(C)CC[C@H](c1ccc(Cl)cc1)c1ccccn1`, for which the Potency entry in assay [1], in assay [2], in assay [3] and in assay [5] was “inactive” each time. For the same compound, in assay [4], the Potency was 23.5 µM (active).

On to `O=C(O)C[C@H](O)C[C@H](O)C=Cc1c(C2CC2)nc2ccccc2c1-c1ccc(F)cc1`, for which the Potency in assay [1] is 7.43 µM (active); in assay [3], 11.7 µM (active); in assay [4], 1.18 µM (active); in assay [5], 11.8 µM (active). In addition, the Potency result in assay [2] is “inactive”.

For `CN(C)c1ccc2cc(C(=O)N[C@@H](CCCN=C(N)CCl)C(=O)NCc3ccccc3)ccc2c1`, the Potency result in assay [1], in assay [2] and in assay [3] was “inactive” each time. Besides, the Potency is 7.43 µM (active) in assay [4] and 20.9 µM (active) in assay [5].

For `CC(Cc1ccc(O)c(O)c1)(NN)C(=O)O` (centres undefined), the Potency entry in assay [1], in assay [2], in assay [3], in assay [4] and in assay [5] was “inactive” throughout.

For `CCn1c(=O)c2c(nc(C=Cc3ccc(OC)c(OC)c3)n2C)n(CC)c1=O`, the Potency entry in assay [1], in assay [2], in assay [3], in assay [4] and in assay [5] was “inactive” each time.

With `Nc1nc(=O)n([C@H]2CSC(CO)O2)cc1F` (some centres undefined), the Potency result in assay [1], in assay [2], in assay [3], in assay [4] and in assay [5] was “inactive” in each case.

As to `CN(CC(=O)N(Cc1ccc(C2CCCCC2)cc1)c1ccc(C(=O)O)c(O)c1)S(=O)(=O)c1c(F)c(F)c(F)c(F)c1F`, the Potency result in assay [1] and in assay [3] was “inactive” in each case. The Potency in assay [5] was 11.8 µM (active).

For the compound `Nc1nc(=O)n([C@H]2C[C@H](O)[C@@H](CO)O2)cc1F`, the Potency in assay [1] was 4.18 µM (active); in assay [3], 0.829 µM (active). The Potency result in assay [4] and in assay [5] was “inactive” each time.

For the compound `C#C[C@]1(O)CC[C@@H]2[C@@H]3CCc4cc(O)ccc4[C@H]3CC[C@@]21C`, the Potency in assay [1] is 11.8 µM (active); in assay [4], 14.8 µM (active); in assay [5], 18.7 µM (active). Also, the Potency entry in assay [3] is “inactive”.

In the case of `O=C1NC(=O)[C@@H](c2cn3c4c(cccc24)CCC3)[C@H]1c1c[nH]c2ccccc12`, the Potency is 0.469 µM (active) in assay [1], 6.62 µM (active) in assay [2] and 0.0833 µM (active) in assay [5].

For the compound `CC(C)NC[C@@H](C(=O)N1CCN(c2ncnc3c2[C@H](C)C[C@H]3O)CC1)c1ccc(Cl)cc1`, the Potency result in assay [1] is “inactive”. Further, the values for the Potency in assay [4] and in assay [5] were 5.9 µM (active) and 3.32 µM (active), respectively.

As to `Cn1cc(C2=C(c3c4n(c5ccccc35)CCC(CN)C4)C(=O)NC2=O)c2ccccc21` (centres undefined), the Potency in assay [2] is 13.2 µM (active).

For the compound `O=C(C=CC=Cc1ccc2c(c1)OCO2)N1CCCCC1`, the Potency result in assay [1], in assay [3], in assay [4] and in assay [5] was “inactive” each time.

For `Nc1ncn([C@@H]2O[C@H](CO)[C@@H](O)[C@@H]2O)c(=O)n1`, the results for the Potency in assay [1] and in assay [5] were 11.8 µM (active) and 7.43 µM (active), respectively.

In the case of `CCCCCN=C(N)NN=Cc1c[nH]c2ccc(OC)cc12`, the Potency in assay [1] is 10.5 µM (active); in assay [3] it was 16.5 µM (active).

For the compound `CCOC(=O)[C@@H](N)Cc1ccc(-c2cc(O[C@H](c3ccc(Cl)cc3-n3ccc(C)n3)C(F)(F)F)nc(N)n2)cc1`, the Potency result in assay [1] and in assay [3] was “inactive” each time.

As for `C=CCNC1=C2C[C@@H](C)C[C@H](OC)[C@@H](O)[C@@H](C)C=C(C)[C@H](OC(N)=O)[C@@H](OC)C=CC=C(C)C(=O)NC(=CC1=O)C2=O`, the Potency in assay [1] is 3.72 µM (active); in assay [3] it was 1.17 µM (active); in assay [4], 2.96 µM (active).

As for `COc1ccc(CCC(=O)c2c(O)cc(O[C@@H]3O[C@H](CO)[C@@H](O)[C@H](O)[C@@H]3O[C@@H]3O[C@@H](C)[C@H](O)[C@@H](O)[C@@H]3O)cc2O)cc1O`, the Potency result in assay [1], in assay [2] and in assay [5] was “inactive” each time.

In the case of `NC(=O)Nc1cc(-c2ccc(CN3CCOCC3)cc2)sc1C(N)=O`, the results for the Potency in assay [1], in assay [3] and in assay [5] were 1.48 µM (active), 0.523 µM (active) and 0.059 µM (active), respectively.

For `Cn1c(Nc2ccc(C(F)(F)F)cc2)nc2cc(Oc3ccnc(-c4ncc(C(F)(F)F)[nH]4)c3)ccc21`, the Potency is 20.9 µM (active) in assay [1], 16.5 µM (active) in assay [3], 18.7 µM (active) in assay [4] and 0.662 µM (active) in assay [5].

`CCN(CC)CCNC(=O)c1c(C)[nH]c(C=C2C(=O)Nc3ccc(F)cc32)c1C`: the figures for the Potency in assay [1], in assay [4] and in assay [5] were 1.21 µM (active), 42.9 µM (active) and 34 µM (active), respectively.

As for `CCN(CC)Cc1ccc2cc(COC(=O)Nc3ccc(C(=O)NO)cc3)ccc2c1`, the Potency in assay [1] was 7.43 µM (active); in assay [3], 5.87 µM (active); in assay [4] it was 2.96 µM (active); in assay [5] it was 0.743 µM (active).

As to `CCOC(=O)[C@H](CCc1ccccc1)N[C@@H](C)C(=O)N1[C@@H](C(=O)O)C[C@H]2CCC[C@@H]21`, the Potency in assay [1] is 10.5 µM (active); in assay [4], 14.8 µM (active); in assay [5], 20.9 µM (active).

For the compound `COC1=C2C[C@@H](C)C[C@H](OC)[C@@H](O)[C@@H](C)C=C(C)[C@H](OC(N)=O)[C@@H](OC)C=CC=C(C)C(=O)NC(=CC1=O)C2=O`, the results for the Potency in assay [1] and in assay [5] were 13.2 µM (active) and 0.743 µM (active), respectively.

Take `CC(C=CC1=C(C)CCCC1(C)C)=CC=CC(C)=CC(=O)Nc1ccc(O)cc1`: the figures for the Potency in assay [1] and in assay [4] were 24.1 µM (active) and 42.9 µM (active), respectively.

With `COc1ccc2c(c1OC)C(=O)OC2[C@H]1c2c(cc3c(c2OC)OCO3)CCN1C` (some centres undefined), the Potency in assay [1] is 1.87 µM (active); in assay [3], 1.04 µM (active); in assay [4], 0.469 µM (active); in assay [5] it was 0.132 µM (active).

As for `c1cc(CN2CCCNCCNCCCNCC2)ccc1CN1CCCNCCNCCCNCC1`, the Potency entry in assay [1], in assay [3], in assay [4] and in assay [5] was “inactive” each time.

Take `CC(=O)O[C@@]12CO[C@H]1C[C@H](O)[C@@]1(C)C(=O)[C@H](O)C3=C(C)[C@@H](OC(=O)C(O)[C@@H](NC(=O)OC(C)(C)C)c4ccccc4)C[C@@](O)([C@@H](OC(=O)c4ccccc4)[C@@H]21)C3(C)C` (some centres undefined): the Potency in assay [1] is 0.0166 µM (active); in assay [3] it was 0.0001 µM (active); in assay [4], 0.001 µM (active); in assay [5], 23.5 µM (active).

As to `CN1CCCN(C(=O)c2cccc(-c3ccc(C=C4C(=O)Nc5ccc(Cl)cc54)o3)c2)CC1`, the Potency in assay [1] and in assay [5] was 16.6 µM (active) in each case.
